This is a sample that favours compounds with a hit; in the whole collection about 4.2% have one here.
Sfp inh: blocks B. subtilis Sfp PPTase activity. AID 1490. Potency, µM, without a hit: largest response in the series, negative = inhibition, hits mostly inhibitors. Biochemical Sfp PPTase activity, qHTS. 310,000 compounds, 3.5% hits. Q9F4F7;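 further: the enzyme is Sfp with the accession as filed and its product quenches rhodamine fluorescence; potency means the concentration at half of the fitted maximal effect; 0% = enzyme reaction without inhibitor and -100% = no enzyme wells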
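Compounds were incubated with enzyme (final 15 nM) for 15 min at room temperature before substrate addition started the reaction. Fluorescence at 525 nm excitation, 598 nm emission was recorded immediately and after 30 minutes.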
TCR act: activates T cell receptor signaling. 330,000 tested, under 10 active. primary human leukocytes, anti-CD3, IL-2 HTRF, 48 h. Potency, µM (highest dose often 9.22 µM), without a hit: at the highest dose activation of IL-2 secretion, actives largely listed as activators; further: % of control where 0% means no effect
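Compounds are tested in HTS on primary human leukocytes co-incubated with a-CD3 beads for 48 hr. IL-2 output is measured by time-resolved FRET.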
ClpP mod: qHTS Assay for Activators of ClpP. 340,000 compounds, 1.9% hits. ATP-dependent Clp protease proteolytic subunit (Bacillus subtilis (strain 168)), P80244. Potency, µM (doses to about 57.5 µM), for the others: at the top dose activity change, negative = active. purified B. subtilis ClpP, FRET peptide cleavage, 20 min; active means well fitted falling curve with a large enough effect; inconclusive means small, poorly fitted or top-dose-only effect; inactive means no such curve, though single readings can be large or run the other way; further: potency means the concentration at half of the fitted maximal effect; the source files actives as falling curves though it sought activators and does not explain the sign; nearly all actives have a fitted effect of over 65% in size
Target sequence (P80244 whole entry, looked up): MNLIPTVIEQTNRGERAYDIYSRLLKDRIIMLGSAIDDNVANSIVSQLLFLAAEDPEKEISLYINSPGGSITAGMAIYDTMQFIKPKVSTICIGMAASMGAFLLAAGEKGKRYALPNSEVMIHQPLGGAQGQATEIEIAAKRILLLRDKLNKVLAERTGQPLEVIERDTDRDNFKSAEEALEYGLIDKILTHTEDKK
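ClpP 10 microg/mL final, pH 8 Tris/KCl buffer with BSA, glycerol, Tween-20; compound pinned in; FRET-FV substrate; RT 20 min; Ex320/Em430; ΔFRET vs ADEP 5.8 microM, DMSO, no enzyme.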
uPA surface inh: blocks generation of uPA at the cell surface; Potency, µM (top dose mostly 38.3 µM), without a hit: at the top dose activity change, negative = inhibition, most hits filed as inhibitors; 330,000 compounds, 0.31% hits; cell surface uPA generation assay, qHTS; AID 540303; active means well fitted inhibition curve with a large enough effect; inconclusive means small, poorly fitted or top-dose-only effect; inactive means no such curve, though single readings can be large or run the other way; tested in mouse RAW 264.7 cells; further: potency means the concentration at half of the fitted maximal effect; on the % scale 0 is the no-effect control and ±100 the full control effect; nearly all actives have a fitted effect of over 55% in size
Numbers without * were called inactive; ? = inconclusive; . = no result shown; [ ] = another dose, or the depositor's remark. Unless noted, the call rests on the fitted dose curve; in most records, active means well fitted curve in the direction sought with a large enough effect; inconclusive means small, poorly fitted or top-dose-only effect, or another doubt; inactive means no such curve, though single readings can be large; an effect the other way counts as inactive or inconclusive.

SMILES	Sfp inh	TCR act	ClpP mod	uPA surface inh
O=C(Nc1ccc2[nH]ncc2c1)c1ccc(F)cc1	5.3%	-5.4%	.	-11.7%
CCS(=O)(=O)c1oc(-c2ccc(F)cc2)nc1S(=O)(=O)c1ccc(Br)cc1	.	.	-5.5%	.
S=c1[nH]c(-c2ccccc2)cn1/N=C/c1cccnc1	44.7µM*	-4.0%	-27.5%	3.9%
COc1ccc(Cl)cc1C(=O)OCC(=O)c1c(N)n(C)c(=O)n(C)c1=O	.	.	-5.7%	.
CCC(CO)Nc1ncnc2c1cnn2-c1ccc(C)cc1 (stereo not drawn)	.	.	28.2µM*	.
O=C(NCC(=O)N(c1cccnc1)C(C(=O)NC1CCCC1)c1ccccc1F)c1ccco1 (stereo not drawn)	7.7%	8.5%	0.4%	7.2%
COc1ccc(NC(=O)C(c2ccc(OC)cc2)n2c(=O)c(-c3cc4ccccc4[nH]3)nc3ccccc32)cc1 (stereo not drawn)	.	.	19.0%	.
O=C(COc1ccc(Cl)cc1)Nc1nc(-c2ccncc2)cs1	22.4µM*	-0.3%	-0.4%	1.9%
COC(=O)C1=C(C)NC(C)=C(C(=O)OC)C1c1ccc(OC(=O)c2ccco2)cc1	-6.1%	7.3%	17.8µM*	-7.4%
O=C(Nc1nccs1)c1cc(-c2ccco2)nc2ccccc12	-79.3%	-4.1%[46.1 µM]	-11.0%	-0.8%
COc1ccc([N+](=O)[O-])c2c1CCN2C(=O)CC[C@H](N)C(=O)O	-14.3%	.	.	.
Cc1ccc(NC(=O)c2ccccc2-c2ccccc2C(=O)O)cc1	25.1%	9.1%[46.1 µM]	-0.5%	5.4%
CC(=O)NCCCC[C@H](NC(=O)OC(C)(C)C)C(=O)Nc1ccc2c(C(F)(F)F)cc(=O)oc2c1	3.1%	.	.	.
OCCOCCNc1ncnc2c1cnn2-c1ccc(Cl)cc1	12.3%	-5.2%	31.6µM*	-4.5%
Cc1cccc(C)c1NC(=O)Nc1nnc([C@@H]2C[C@H](O)[C@@H](CO)O2)s1	.	.	-1.4%	.
Cc1ccc(OCC(=O)Nc2ccc(N3CCCC3)cc2)cc1C	31.6µM*	1.4%	0.3%	-4.1%
COc1cc(NC(=O)c2ccc(Cl)cc2Cl)ccc1-c1cc2ccccc2oc1=O	16.3%	-0.6%	-6.5%	4.5%
O=C(CN1CCCc2ccccc21)NC(=O)NCc1ccco1	35.5µM*	-5.7%	-3.1%	1.9%
CCc1ccc(S(=O)(=O)N2CCN(c3ccc(Cl)c(Cl)c3)CC2)cc1	.	.	-3.1%	.
CCO/C(=C/c1sc2ccc(OC)cc2[n+]1CCCS(=O)(=O)[O-])CC	?	-0.3%	-12.6%	4.0%
NC(=O)CSc1nnc(-c2cc(-c3cccs3)nc3ccccc23)o1	8.1%	4.0%	25.1µM*	7.2%
COc1ccc(NC(=O)N2CCN(Cc3nc4ccc(C)cc4o3)CC2)cc1OC	.	.	-0.7%	.
COCCN(CCOC)c1ncnc2c1cnn2-c1ccc(Cl)cc1	7.2%	-1.3%	-3.4%	.
CC(=O)Nc1cccc(Oc2nc(NCCN(C)C)nc3ccsc23)c1	.	.	-16.1%	.
Cc1cc2nc(-c3ccc(SCC(=O)NC(C)C)nc3)[nH]c2cc1C	-18.4%	.	.	.
SMILES	Sfp inh	TCR act	ClpP mod	uPA surface inh
CSc1cccc(NC(=S)N(CCCN2CCCC2)Cc2cccn2Cc2ccc(Cl)cc2)c1	79.4µM*	-5.6%	.	-4.2%
O=C(COc1ccccc1-c1ccccc1)NN=C1CCCC1	-7.9%	-1.5%	1.0%	10µM*
Nc1[nH]c(C(=O)c2ccccc2)c(-c2ccccc2Br)c1C(=O)NCCc1ccc(Cl)cc1Cl	.	.	-0.9%	.
COc1ccc2oc(C(=O)OCC(=O)N(C)Cc3ccccc3)c(C)c2c1	.	6.6%	28.2µM*	-14.1%
COc1cccc(NC(=O)CCc2c(C)nc3ncnn3c2C)c1	.	.	-0.1%	.
COc1ccc(CNC(=O)c2ccc3c(c2)nc2n3CCCCC2)c(OC)c1	.	.	-0.7%	.
Cc1cc(C)nc(SCC(=O)c2ccc([N+](=O)[O-])cc2)n1	44.7µM*	-0.3%	-4.0%	4.1%
COc1ccc(CN(C(=O)c2snc(C(N)=O)c2N)C(CC(C)C)C(=O)NC2CCCCC2)cc1 (stereo not drawn)	11.2%	-1.7%	.	0.6%
CCC12OC(=N)C(C#N)(C1C)C(C#N)(C#N)C(c1ccccc1)O2 (stereo not drawn)	6.1%	-4.0%[46.1 µM]	7.08µM*	-0.4%
COc1cc(CNc2ccc3[nH]c(=O)[nH]c3c2)cc(Cl)c1OCC(=O)NC(C)(C)C	11.2µM*	4.7%	-13.2%	-3.9%
Nn1cnnc1N/N=C/c1ccc(F)cc1	56.2µM*	-1.7%	0.0%	?
Cc1nn(Cc2ccccc2)c(C)c1N	0.5%	-1.0%[46.1 µM]	28.2µM*	0.4%
N#Cc1nc(-c2ccc(F)cc2)oc1NCc1cccc2c1OCO2	1.6%	3.1%[46.1 µM]	4.4%	-1.3%
CCN1/C(=C2\C(=O)N(C)C(=S)N2C)C=Cc2cc(C)ccc21	44.7µM*	4.6%[46.1 µM]	-19.9%	0.9%
Cn1c(=O)[nH]c(=O)c2c1nc(SCC(O)CCl)n2Cc1ccccc1 (stereo not drawn)	39.8µM*	-6.9%	-1.2%	?
C=CCNC(=O)c1ccc(-c2nc3ccccc3nc2-c2ccccc2)cc1	.	-48.5%	.	-4.9%
Cc1nnc(NC(=O)C2CCCN2S(=O)(=O)c2ccc(Cl)cc2)s1 (stereo not drawn)	18.7%	8.5%	.	1.5%
COc1ccc(-n2c(Cc3cccn3C)nnc2SCC(=O)NC2CCCCC2)cc1	-0.6%	1.9%[46.1 µM]	-1.9%	1.5%
CN(C)c1nc2sc3c(c2c(=O)n1C)CC(C)(C)OC3	15.6%	-4.6%	-8.3%	-5.8%
CCOc1ccc(C2C(C(=O)c3ccc(C)o3)=C(O)C(=O)N2c2nc(C)c(C(=O)OC)s2)cc1 (stereo not drawn)	50.1µM*	0.2%	-3.5%	?
COc1ccc(N2CCN(C(=O)CCS(=O)(=O)c3cc4c(cc3Cl)NC(=O)CO4)CC2)cc1	.	.	-0.8%	.
COc1ccc(C2(OC)Oc3cc(OC)ccc3C(=O)C2(O)OC)cc1 (stereo not drawn)	.	-15.4%	31.6µM*	-4.3%
COC(=O)c1cc2c(ccn2-c2ccc(F)cc2)n1Cc1ccc(OC)cc1	-2.7%	4.3%[46.1 µM]	22.4µM*	0.0%
O=C(Nc1nccs1)C(Br)C(Br)c1ccccc1 (stereo not drawn)	50.1µM*	-1.9%	.	-9.3%
NS(=O)(=O)c1ccc(NC(=S)N2CCN(c3cccc(Cl)c3)CC2)cc1	12.6µM*	7.0%[46.1 µM]	0.5%	-5.3%
SMILES	Sfp inh	TCR act	ClpP mod	uPA surface inh
CCc1nnc2c3ccccc3nc(N3CCN(c4cc(Cl)ccc4C)CC3)n12	.	.	-0.3%	.
COc1ccc(-c2cc(C(=O)Nc3cc(C(F)(F)F)ccc3Cl)no2)cc1	.	.	-2.5%	.
NS(=O)(=O)c1ccc(NC(=S)NCC2CCCO2)cc1 (stereo not drawn)	44.7µM*	-1.0%[46.1 µM]	-7.8%	-0.5%
CC1=C(C(=O)N(C(C)C)C(C)C)CC(CC(=O)NCc2ccco2)C(=O)N1Cc1ccccc1 (stereo not drawn)	.	.	-1.6%	.
Cc1ccccc1NC(=O)CSC(N)=O	14.1µM*	-3.3%	-1.9%	-5.4%
Cc1ccc(CSc2ncnc3c2cnn3-c2ccccc2)cc1	-1.4%	-5.9%[46.1 µM]	25.1µM*	-1.2%
CCOc1ccc(NC(=O)CN(C)C(=O)CCCc2nc3ccccc3c(=O)[nH]2)cc1OCC	.	-3.8%	15.8µM*	1.1%
CCOC(=O)c1oc2ccccc2c1NC(=O)c1ccccc1OC	0.1%	0.5%	35.5µM*	.
N#Cc1nc(-c2ccc(OCc3ccc(Cl)cc3)cc2)oc1N1CCCC1	.	.	-0.4%	.

Screening results from PubChem.
